Values joined by “and” are separate entries in the source; they are usually repeats but may differ in a detail not shown here. Equal values may be shown once. Some structures have more than one record in an assay (separate samples or runs), and their calls can disagree. Active and inactive are the calls of the source. The calls were made as follows: active = hit-call score of the fitted dose curve at least 0.9, where 1 is the maximum; inactive = score below 0.9.

Read-out in assay [1]: Tumor necrosis factor receptor superfamily member 6 (Homo sapiens) (UniProt P25445)
In words: LTEA_HepaRG_FAS: Life Technologies and Expression Analysis (LTEA) Assay for Fas cell surface death receptor (FAS) using HepaRG (AID 2283447). Conditions: mRNA level, 48 h; actives raise or lower the signal. The method in brief: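 FAS transcript level was measured by TaqMan qRT-PCR against three housekeeping genes after 48 h chemical exposure. Cells were HepaRG, 0.5% DMSO vehicle, with a top concentration of 100 uM and half-log dilutions over eight points, in duplicate.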

Read-out in assay [2]: Fatty acid synthase (Homo sapiens) (UniProt P49327)
In words: LTEA_HepaRG_FASN: Life Technologies and Expression Analysis (LTEA) Assay for Fatty Acid Synthase (FASN) using HepaRG (AID 2283448).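 As to AC50: differentiated human HepaRG liver cells in serum-free induction medium.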 Conditions: mRNA level, 48 h; actives raise or lower the signal. The method in brief:
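HepaRG, 48 h exposure, 8-pt half-log series top 100 uM, 0.5% DMSO vehicle, duplicates. Readout: FASN transcript by Fluidigm qRT-PCR; housekeeping-normalized; bidirectional curve fit vs DMSO baseline.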

Read-out in assay [3]: Cyclin D2 (CCND2), CCND2 (gene 894)
In words: LTEA_HepaRG_CCND2: Life Technologies and Expression Analysis (LTEA) Assay for Cyclin D2 (CCND2) using HepaRG (AID 2283449). Conditions: mRNA level, 48 h; actives raise or lower the signal. The method in brief:
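CCND2 transcript levels, quantified by qRT-PCR and normalised to three housekeeping genes, were fitted bidirectionally against 0.5% DMSO. HepaRG cultures were dosed 48 h in duplicate with an 8-point half-log series up to 100 uM.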

Read-out in assay [4]: Cyclin Dependent Kinase Inhibitor 1A (CDKN1A), CDKN1A (gene 1026)
As to the kind of experiment: LTEA_HepaRG_CDKN1A: Life Technologies and Expression Analysis (LTEA) Assay for Cyclin Dependent Kinase Inhibitor 1A (CDKN1A) using HepaRG (AID 2283450). The following applies: mRNA level, 48 h; actives raise or lower the signal. The method in brief: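 HepaRG, 48 h dosing, 8-pt half-log series from 100 uM top, 0.5% DMSO vehicle, duplicates. Readout: TaqMan qRT-PCR of CDKN1A transcript, housekeeping-normalized (ACTB, GAPDH, POLR2A). Up/down curve fit relative to DMSO.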

Read-out in assay [5]: Cyclin D1 (CCND1), CCND1 (gene 595)
In words: LTEA_HepaRG_CCND1: Life Technologies and Expression Analysis (LTEA) Assay for Cyclin D1 (CCND1) using HepaRG (AID 2283451).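 As to AC50: differentiated human HepaRG liver cells in serum-free induction medium.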 The following applies: mRNA level, 48 h; actives raise or lower the signal. The method in brief: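 qRT-PCR (Fluidigm 96.96 array) read-out of transcript level, housekeeping-normalized (ACTB/GAPDH/POLR2A). HepaRG cells, 48 h chemical exposure, 8-point half-log series from 100 uM, 0.5% DMSO vehicle; gain or loss relative to DMSO baseline.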

Read-out in assay [6]: catalase (CAT), CAT (gene 847)
As to the kind of experiment: LTEA_HepaRG_CAT: Life Technologies and Expression Analysis (LTEA) Assay for catalase (CAT) using HepaRG (AID 2283452). Conditions: mRNA level, 48 h; actives raise or lower the signal. The method in brief:
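Expression of CAT was quantified by TaqMan qRT-PCR with ACTB/GAPDH/POLR2A normalization after 48 h chemical exposure of HepaRG. Eight-point half-log series, top 100 uM, in 0.5% DMSO; gain or loss fitted against vehicle.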

Read-out in assay [7]: flavin-containing dimethylaniline monooxygenases 3 (FMO3), FMO3 (gene 2328)
In words: LTEA_HepaRG_FMO3: Life Technologies and Expression Analysis (LTEA) Assay for flavin-containing dimethylaniline monooxygenases 3 (FMO3) using HepaRG (AID 2283453).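 As to AC50: differentiated human HepaRG liver cells in serum-free induction medium.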 The following applies: mRNA level, 48 h; actives raise or lower the signal. The method in brief:
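Eight-point concentration-response in serum-free HepaRG cultures (top 100 uM, 0.5% DMSO, 48 h). Read-out: FMO3 mRNA level normalized to three endogenous control genes, fitted bidirectionally versus vehicle.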

Read-out in assay [8]: Cytochrome P450 (CYP1A1), CYP1A1 (gene 1543)
As to the kind of experiment: LTEA_HepaRG_CYP1A1: Life Technologies and Expression Analysis (LTEA) Assay for Cytochrome P450 (CYP1A1) using HepaRG (AID 2283454). Conditions: mRNA level, 48 h; actives raise or lower the signal. The method in brief: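 qRT-PCR read-out: CYP1A1 transcript normalized to three housekeeping genes, fitted bidirectionally against 0.5% DMSO vehicle baseline. Human HepaRG cells, 48 h chemical exposure, 8-point half-log series topping at 100 uM.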

Read-out in assay [9]: CFLAR gene, CFLAR (gene 8837)
In words: LTEA_HepaRG_CFLAR: Life Technologies and Expression Analysis (LTEA) Assay for CFLAR gene using HepaRG (AID 2283455). Conditions: mRNA level, 48 h; actives raise or lower the signal. The method in brief: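 Transcript level by qRT-PCR (normalized to ACTB, GAPDH and POLR2A) after 48 h chemical exposure of HepaRG cells, top concentration 100 uM with half-log steps, 0.5% DMSO vehicle, duplicates; fitted bidirectionally against DMSO baseline.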

Read-out in assay [10]: Forkhead box O1 (FOXO1), FOXO1 (gene 2308)
As to the kind of experiment: LTEA_HepaRG_FOXO1: Life Technologies and Expression Analysis (LTEA) Assay for Forkhead box O1 (FOXO1) using HepaRG (AID 2283456). The following applies: mRNA level, 48 h; actives raise or lower the signal. The method in brief:
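FOXO1 transcript quantified by qRT-PCR after 48 h chemical exposure (top 100 uM, half-log steps, 0.5% DMSO) of HepaRG cells, housekeeping-normalized (ACTB/GAPDH/POLR2A). Changes fitted in both directions relative to vehicle.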

Read-out in assay [11]: growth arrest and DNA damage 45 (GADD45A), GADD45A (gene 1647)
As to the kind of experiment: LTEA_HepaRG_GADD45A: Life Technologies and Expression Analysis (LTEA) Assay for growth arrest and DNA damage 45 (GADD45A) using HepaRG (AID 2283458). The following applies: mRNA level, 48 h; actives raise or lower the signal. The method in brief: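 HepaRG, 48 h exposure, 8 conc. (top 100 uM, half-log steps), 0.5% DMSO vehicle, duplicates. Read-out: qRT-PCR mRNA level, housekeeping-normalized (ACTB/GAPDH/POLR2A). Curves fit bidirectionally vs DMSO baseline.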

Read-out in assay [12]: Forkhead box O3 (FOXO3), FOXO3 (gene 2309)
As to the kind of experiment: LTEA_HepaRG_FOXO3: Life Technologies and Expression Analysis (LTEA) Assay for Forkhead box O3 (FOXO3) using HepaRG (AID 2283459). Conditions: mRNA level, 48 h; actives raise or lower the signal. The method in brief: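 FOXO3 transcript measured by qRT-PCR (normalized to ACTB, GAPDH, POLR2A) after 48 h exposure of HepaRG cells in serum-free induction medium. Duplicates, eight half-log concentrations up to 100 uM, 0.5% DMSO; gain or loss fitted against DMSO.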

Read-out in assay [13]: growth arrest and DNA damage 45 (GADD45B), GADD45B (gene 4616)
In words: LTEA_HepaRG_GADD45B: Life Technologies and Expression Analysis (LTEA) Assay for growth arrest and DNA damage 45 (GADD45B) using HepaRG (AID 2283461). The following applies: mRNA level, 48 h; actives raise or lower the signal. The method in brief: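 qRT-PCR read-out (Fluidigm TaqMan, housekeeping-normalized) of mRNA change in human HepaRG cells after 48 h chemical exposure; 8-point curve, top 100 uM, half-log steps, 0.5% DMSO vehicle; gain or loss fitted relative to DMSO baseline.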

Read-out in assay [14]: ABC Transporter (ABCC3), ABCC3 (gene 8714)
As to the kind of experiment: LTEA_HepaRG_ABCC3: Life Technologies and Expression Analysis (LTEA) Assay for ABC Transporter (ABCC3) using HepaRG (AID 2283462). The following applies: mRNA level, 48 h; actives raise or lower the signal. The method in brief:
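qRT-PCR read-out of ABCC3 transcript, normalized to three housekeeping genes (ACTB, GAPDH, POLR2A), after 48 h chemical exposure of human HepaRG cells. Eight half-log concentrations, highest 100 uM, in 0.5% DMSO; gain or loss fitted relative to DMSO baseline.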

Read-out in assay [15]: ABC Transporter (ABCB11), ABCB11 (gene 8647)
As to the kind of experiment: LTEA_HepaRG_ABCB11: Life Technologies and Expression Analysis (LTEA) Assay for ABC Transporter (ABCB11) using HepaRG (AID 2283463). Conditions: mRNA level, 48 h; actives raise or lower the signal. The method in brief: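 ABCB11 transcript levels quantified by TaqMan qRT-PCR against three housekeeping genes after 48 h chemical exposure of HepaRG cultures. Concentrations up to 100 uM in half-log steps, 0.5% DMSO vehicle; both induction and suppression scored.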

Read-out in assay [16]: ABC Transporter (ABCC2), ABCC2 (gene 1244)
As to the kind of experiment: LTEA_HepaRG_ABCC2: Life Technologies and Expression Analysis (LTEA) Assay for ABC Transporter (ABCC2) using HepaRG (AID 2283464). Conditions: mRNA level, 48 h; actives raise or lower the signal. The method in brief:
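qRT-PCR (TaqMan, Fluidigm array) read-out of ABCC2 mRNA, normalized to three housekeeping genes. Differentiated HepaRG cells were treated 48 h in serum-free induction medium with 8-point half-log series from 100 uM in 0.5% DMSO; curves fitted bidirectionally relative to DMSO.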

A short description of assay [17]: CEETOX_H295R_ESTRADIOL: CeeTox H295R High-throughput Steroidogenesis Assay for Estradiol (AID 2283440).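 Also: estradiol secreted into medium quantified by LC-MS/MS after dansyl derivatisation.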 Conditions: actives raise or lower the signal. The method in brief: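 H295R, 48 h forskolin (10 uM) prestim → 48 h compound, 0.1% DMSO final. Estradiol in medium: MTBE extraction, dansyl chloride derivatization, LC-MS/MS. Fit bidirectional vs DMSO baseline; MTT viability in same wells.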

Assay [18] can be described thus: CEETOX_H295R_PROG: CeeTox H295R High-throughput Steroidogenesis Assay for Progesterone (PROG) (AID 2283442). Conditions: actives raise or lower the signal. The method in brief:
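Progesterone read-out: HPLC-MS/MS on MTBE extracts of conditioned medium after 48 h chemical exposure of forskolin-primed (10 uM, 48 h) H295R cells. Gain or loss of signal was fitted relative to DMSO baseline.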

Chain of Fatty acid synthase (Homo sapiens) (P49327 whole entry, looked up): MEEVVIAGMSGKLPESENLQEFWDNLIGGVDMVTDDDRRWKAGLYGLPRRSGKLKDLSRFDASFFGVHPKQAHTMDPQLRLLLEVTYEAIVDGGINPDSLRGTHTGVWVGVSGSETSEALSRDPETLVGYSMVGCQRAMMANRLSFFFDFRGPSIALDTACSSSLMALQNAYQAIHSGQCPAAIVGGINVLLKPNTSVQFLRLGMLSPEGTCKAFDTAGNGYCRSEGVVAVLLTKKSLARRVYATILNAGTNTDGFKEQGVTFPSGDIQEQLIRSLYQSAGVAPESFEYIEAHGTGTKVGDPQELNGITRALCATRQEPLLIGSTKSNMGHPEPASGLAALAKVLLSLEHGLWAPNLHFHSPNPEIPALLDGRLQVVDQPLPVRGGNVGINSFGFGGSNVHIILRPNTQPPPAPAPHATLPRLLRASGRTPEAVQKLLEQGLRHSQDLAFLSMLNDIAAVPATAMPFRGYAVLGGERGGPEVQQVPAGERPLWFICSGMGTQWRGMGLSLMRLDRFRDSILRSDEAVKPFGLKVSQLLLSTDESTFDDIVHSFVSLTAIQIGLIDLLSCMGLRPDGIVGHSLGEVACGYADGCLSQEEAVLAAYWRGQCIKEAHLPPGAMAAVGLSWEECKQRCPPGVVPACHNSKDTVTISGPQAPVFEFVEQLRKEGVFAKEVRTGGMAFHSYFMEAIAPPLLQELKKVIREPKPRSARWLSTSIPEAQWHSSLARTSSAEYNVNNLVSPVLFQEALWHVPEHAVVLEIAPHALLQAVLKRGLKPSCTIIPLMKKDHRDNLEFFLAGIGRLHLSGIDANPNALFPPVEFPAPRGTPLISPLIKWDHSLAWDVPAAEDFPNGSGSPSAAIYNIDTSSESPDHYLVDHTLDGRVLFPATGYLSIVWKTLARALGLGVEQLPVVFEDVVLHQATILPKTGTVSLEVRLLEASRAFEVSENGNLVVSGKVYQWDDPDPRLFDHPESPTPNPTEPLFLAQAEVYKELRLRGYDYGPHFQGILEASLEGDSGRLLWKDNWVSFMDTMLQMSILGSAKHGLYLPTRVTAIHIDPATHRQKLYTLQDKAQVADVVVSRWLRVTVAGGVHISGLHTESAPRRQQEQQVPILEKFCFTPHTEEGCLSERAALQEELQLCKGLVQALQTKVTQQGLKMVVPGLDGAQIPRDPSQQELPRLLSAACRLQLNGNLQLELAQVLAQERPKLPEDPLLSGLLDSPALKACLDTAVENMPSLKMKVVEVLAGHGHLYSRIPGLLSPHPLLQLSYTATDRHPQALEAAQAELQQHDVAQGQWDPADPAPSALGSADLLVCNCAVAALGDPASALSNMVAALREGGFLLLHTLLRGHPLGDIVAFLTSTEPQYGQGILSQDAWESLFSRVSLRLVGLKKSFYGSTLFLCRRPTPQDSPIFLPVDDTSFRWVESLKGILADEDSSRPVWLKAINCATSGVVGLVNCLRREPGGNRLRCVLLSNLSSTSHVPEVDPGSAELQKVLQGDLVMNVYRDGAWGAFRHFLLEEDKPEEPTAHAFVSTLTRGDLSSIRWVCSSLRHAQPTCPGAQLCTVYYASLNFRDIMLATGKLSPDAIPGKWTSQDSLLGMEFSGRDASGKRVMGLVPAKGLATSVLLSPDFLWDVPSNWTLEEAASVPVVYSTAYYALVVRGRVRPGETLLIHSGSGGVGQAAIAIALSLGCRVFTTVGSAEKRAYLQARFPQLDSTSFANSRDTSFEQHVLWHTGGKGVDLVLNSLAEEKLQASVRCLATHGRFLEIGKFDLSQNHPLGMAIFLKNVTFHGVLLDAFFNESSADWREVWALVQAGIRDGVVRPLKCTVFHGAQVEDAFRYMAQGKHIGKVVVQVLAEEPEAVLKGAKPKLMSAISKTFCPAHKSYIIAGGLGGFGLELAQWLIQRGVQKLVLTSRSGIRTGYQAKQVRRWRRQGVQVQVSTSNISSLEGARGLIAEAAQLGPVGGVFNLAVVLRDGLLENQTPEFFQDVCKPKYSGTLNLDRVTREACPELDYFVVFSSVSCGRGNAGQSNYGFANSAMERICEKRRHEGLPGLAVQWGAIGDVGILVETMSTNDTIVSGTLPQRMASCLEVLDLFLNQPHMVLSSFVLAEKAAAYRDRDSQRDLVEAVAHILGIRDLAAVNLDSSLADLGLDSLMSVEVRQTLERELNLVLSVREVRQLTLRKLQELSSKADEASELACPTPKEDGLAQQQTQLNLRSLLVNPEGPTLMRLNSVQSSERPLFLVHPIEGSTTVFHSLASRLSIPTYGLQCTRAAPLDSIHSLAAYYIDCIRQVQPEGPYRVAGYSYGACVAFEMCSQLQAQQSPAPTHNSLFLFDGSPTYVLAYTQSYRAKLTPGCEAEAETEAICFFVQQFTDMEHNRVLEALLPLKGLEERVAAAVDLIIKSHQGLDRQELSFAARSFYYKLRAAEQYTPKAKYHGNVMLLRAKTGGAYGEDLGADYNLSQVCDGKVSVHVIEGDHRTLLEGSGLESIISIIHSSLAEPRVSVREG

As a reminder, the AC50 is the midpoint of the concentration-response curve, whichever way the signal moves. Take `CO/C=C(/C(=O)OC)c1ccccc1Oc1cc(Oc2ccccc2C#N)ncn1`: the AC50 was 78.4 µM (active) and 82.9 µM (active) and 81.6 µM (active) in [1]; 90.5 µM (active) and 91.3 µM (active) and 91 µM (active) in assay [2]; 79.5 µM (active) and 78.9 µM (active) in assay [4]; 12.6 µM (active) in assay [5]; 75.5 µM (active) and 69.5 µM (active) and 74.7 µM (active) in assay [6]; 79.3 µM (active) and 78.7 µM (active) and 76.5 µM (active) in [7]. Also, the AC50 is 27 µM (active) and 25.2 µM (active) and 19 µM (active) in assay [8]; 30.5 µM (active) in assay [9]; 77.3 µM (active) and 70.5 µM (active) and 71.8 µM (active) in [10]; 87.3 µM (active) and 74.6 µM (active) and 95.4 µM (active) in assay [11]; 94.1 µM (active) and 82.7 µM (active) and 84.7 µM (active) in [13]; 22.1 µM (active) and 26.1 µM (active) in assay [14]. Also, the AC50 in [15] was 45.4 µM (active) and 63 µM (active) and 40.5 µM (active); in assay [16] it was 86.9 µM (active) and 83.9 µM (active). The compound was called inactive in assay [3], in assay [5], in [9], in assay [12], in assay [14] and in [16].
On to `CNC(=S)S`, for which the call in assay [17], in [18], in assay [1], in [2], in [3] and in assay [4] was inactive. Besides, the call in assay [5], in [6], in assay [7], in assay [9], in [10] and in assay [11] was inactive. For the same compound, the outcome in assay [12], in assay [14], in assay [15] and in assay [16] was inactive. Further, the AC50 in [8] was 50 µM (active).
Regarding `COP(=S)(OC)Oc1nc(Cl)c(Cl)cc1Cl`, the compound was called inactive in assay [17], in [1], in assay [2], in assay [3], in [4] and in assay [5]. Also, the result in assay [6], in assay [7], in assay [9], in assay [10], in [11] and in assay [12] was inactive. For the same compound, the outcome in assay [14] and in [16] was inactive. In addition, the AC50 in assay [8] is 80.5 µM (active); in assay [15], 86.7 µM (active).

For the origin of these results see PubChem BioAssay (EPA / NIEHS).
